Source: PubChem
TIM10 inh: growth inhibitors of isogenic TIM10 control yeast, primary screen, counter-screen for tim10-1 yeast inhibitor project, luminescence, uHTS. inhibition, % at 10 µM. S. cerevisiae TIM10 strain growth, BacTiter-Glo luminescence, 24 h. 330,000 tested, 1.4% active. AID 463195, 2010;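 active means inhibition of 40% or more at the single tested concentration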;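 further: wild-type TIM10 isogenic control strain grown at permissive 25 °C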
NALP1 inh: NALP1 inflammasome inhibitors in reconstituted yeast, colorimetric, S. cerevisiae, triplicate retest; S. cerevisiae NALP1/ASC/caspase-1 growth, X-gal OD620, 72 h; inhibition, % at 10 µM; 280,000 tested, 0.61% active; in the data active means inhibition mostly above about 24%, no sharp cut-off; inactive means mostly below about 32%
tim23-1 inh: growth inhibitors of tim23-1 mutant yeast, primary screen, luminescence, uHTS. 330,000 tested, 1.3% active. AID 463212, 2010. S. cerevisiae tim23-1 growth, BacTiter-Glo luminescence, 24 h. inhibition, % at 20 µM;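 active means growth inhibition of the mutant yeast at or above 50%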;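 further: temperature-sensitive mutant grown at 25 °C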
tim10-1 inh: growth inhibitors of tim10-1 mutant yeast, primary screen, luminescence, uHTS; S. cerevisiae tim10-1 ts strain growth, BacTiter-Glo, 24 h; inhibition, % at 20 µM; 330,000 tested, 2.2% active; AID 463190, 2010;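 active means inhibition of at least 40%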;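 further: mutant grown at 25 °C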
NALP3 yeast inh: NALP3 inflammasome inhibitors in reconstituted yeast, primary screen, luminescence, uHTS. Yeast reconstituted NLRP3/ASC/caspase-1, beta-gal luminescence, 24 h. 330,000 tested, 0.39% active. AID 2825, 2010. inhibition, % at 10 µM;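 active means inhibition of 50% or more; inactive means inhibition below 50%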
SKKanGAS inh: S. pyogenes SKKanGAS growth inhibitors in kanamycin, primary screen, streptokinase expression inhibitor project, SKKanGAS strain, BacTiter-Glo luminescence; inhibition, % at 7.5 µM; AID 1662, 2009; 300,000 tested, 1.3% active; 6 h;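 active means mean replicate score, as percent of positive control median, at least 50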;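 further: strain carries kanamycin resistance gene driven by streptokinase promoter and grows in 40 µg/ml kanamycin; loss of luminescence reflects streptokinase promoter inhibition or plain growth inhibition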
A number is an active result; 0 = inactive; - = not tested or not shown. Only some compounds are listed: those with a hit (about 4.9% of all), similar ones and a draw of the others.

SMILES | TIM10 inh | NALP1 inh | tim23-1 inh | tim10-1 inh | NALP3 yeast inh | SKKanGAS inh
COc1cccc(/C=C/c2ccc3cccc(O)c3n2)c1OC | 0 | 0 | 0 | 0 | 0 | 86.2
COc1ccc(C2c3ccsc3CCN2C(=O)C(C)(C)C)cc1 (stereo unspecified) | 0 | 0 | 0 | 0 | 0 | 50
COc1ccc(-c2ncccc2O)cc1 | 0 | 0 | 0 | 0 | 0 | 0
O=C(N/N=C/c1cc([N+](=O)[O-])ccc1O)c1ccncc1 | 0 | 0 | 0 | 0 | 0 | 92.1
CC(=O)N(CCC(Cc1ccccc1)c1ccc2c(c1)OCO2)Cc1ccc(Cl)cc1 (stereo unspecified) | 0 | 0 | 0 | 0 | 0 | 64.0
COC(=O)c1ccc(N2C(=O)CC(SCC(=O)Nc3ccc(OC)cc3)C2=O)cc1 (stereo unspecified) | 0 | - | 0 | 0 | 0 | 0
CCOc1ccc(CCNC(=O)CCS(=O)(=O)c2ccc(OC)cc2)cc1OCC | 0 | 0 | 0 | 0 | 0 | 0
Cc1[nH]n(-c2ncc(-c3ccccc3)s2)c(=O)c1C(c1ccc(Br)cc1)C(C#N)C#N (stereo unspecified) | 0 | 0 | 0 | 0 | 0 | 86
O=C(N/N=C/c1cc([N+](=O)[O-])ccc1O)c1cccc(N2CCCC2=O)c1 | 0 | 0 | 0 | 0 | 0 | 55.4
O=C(NC(=S)Nc1cc([N+](=O)[O-])ccc1O)c1ccc2c(c1)OCO2 | 0 | 0 | 0 | 0 | 0 | 79.3
CC(CNC(=S)Nc1cc(F)cc(F)c1)CSc1ccc(Cl)cc1 (stereo unspecified) | 0 | 0 | 0 | 0 | 0 | 54.6
CCOC(=O)c1sc(=NC(=O)c2ccc(F)cc2)n(C)c1C | 0 | 0 | 0 | 0 | 0 | 0
O=C(CN1CCSC1=NCc1ccccc1)c1ccc(Cl)c(Cl)c1 | 0 | 46 | 0 | 0 | 0 | 0
Cc1cccc(NC(=S)Nc2cccc(C(F)(F)F)c2)n1 | 0 | 0 | 0 | 0 | 0 | 0
Nc1ccc(-c2ccc(N)cc2C(F)(F)F)c(C(F)(F)F)c1 | 0 | 0 | 0 | 0 | 0 | 60
Cc1cc(N/N=C/c2cccc(Br)c2)nc2ccccc12 | 0 | 0 | 0 | 0 | 0 | 90.8
CC1Cc2ccccc2N1C(=O)c1cc2cccnc2n(C)c1=O (stereo unspecified) | 0 | - | 0 | 0 | 0 | 0
Cc1sc2ncnc(OCC(=O)Nc3ccc4c(c3)OCCO4)c2c1C | 0 | 0 | 0 | 0 | 0 | 0
CCc1nccn1CCC(=O)N1CCCC(N2CCN(c3cccc(Cl)c3)CC2)C1 (stereo unspecified) | 0 | 0 | 0 | 0 | 0 | 0
CC1(C)C(=O)OC(C(=O)c2ccc(C(C)(C)C)cc2)C(C)(C)C1=O (stereo unspecified) | 0 | 0 | 0 | 0 | 0 | 0
Cc1cccc(N=C2NN=C(c3c(C)[nH]c4ccccc34)CS2)c1 | 0 | 0 | 0 | 0 | 0 | 97.9
COc1cc(C(C[N+](=O)[O-])c2c(C)cc3ccccn23)ccc1O (stereo unspecified) | 0 | 0 | 0 | 0 | 0 | 0
O=C(Cn1cncn1)c1ccccc1Br | 0 | 0 | 0 | 0 | 0 | 0
O=C(Nc1cccc(C(F)(F)F)c1)C1CC(=O)N(CCc2ccccc2)C1 (stereo unspecified) | 0 | - | 0 | 0 | 0 | -
CCOC(=O)N1CCN(C(=O)c2ccc3c(c2)N(C)C(=O)/C(=C\c2ccc(OCC)c(OC)c2)S3)CC1 | 0 | 0 | 0 | 0 | 0 | 108.4
SMILES | TIM10 inh | NALP1 inh | tim23-1 inh | tim10-1 inh | NALP3 yeast inh | SKKanGAS inh
CN1/C(=C/C(=O)CSc2ccccc2C(=O)O)C(C)(C)c2ccccc21 | 0 | 45 | 0 | 0 | 0 | 0
CCC(CC)c1nn2c(N)c(/C=C3\C(C)=Nc4ccccc43)c(=O)nc2s1 | 0 | 0 | 0 | 0 | 0 | 62.4
CCCCSc1nc(C)cc(SCC(=O)N/N=C/c2cccc(OC)c2O)n1 | 0 | 0 | 0 | 0 | 0 | 70
COc1cccc(-c2nc(C#N)c(N3CCN(C(=O)c4ccco4)CC3)o2)c1 | 0 | 0 | 0 | 0 | 0 | 0
Nc1ccc2c(c1)C(=O)c1ccccc1-2 | 0 | - | 0 | 0 | 0 | 0
Cc1c(NC(=O)CSC2=C(C#N)C(c3ccccc3F)CC(=O)N2)c(=O)n(-c2ccccc2)n1C (stereo unspecified) | 0 | 0 | 0 | 0 | 0 | 96
Cc1cc(NC2CCCCC2)nc(NCc2ccccc2)n1 | 0 | 62 | 0 | 0 | 0 | 0
COC(=O)c1cc(-c2ccc(Br)cc2)c2c(=O)n(C)c(=O)n(C)c2n1 | 0 | 0 | 0 | 0 | 0 | 52
Cc1ccc(Nc2cc(C)nc(NCc3ccccc3)n2)cc1 | 0 | 51 | 0 | 0 | 0 | 0
C(=N\Nc1nc(N2CCCCCC2)nc(N2CCCCCC2)n1)/c1ccccc1 | 0 | 0 | 0 | 0 | 0 | 69
COc1ccc(/C=C/C(=O)NC(=S)N2CCN(c3ccccc3OC)CC2)cc1 | 0 | - | 0 | 0 | 0 | 59
O=C(N/N=C/c1ccncc1)NC12CC3CC(CC(C3)C1)C2 | 0 | 0 | 0 | 0 | 0 | 0
N=c1n(CCN2CCCCC2)c2ccccc2n1CC(O)c1ccc(Cl)c(Cl)c1 (stereo unspecified) | 0 | 43 | 0 | 0 | 0 | 0
Cc1nn(-c2ccccc2)c(C)c1/C=N/NC(=O)c1cc(-c2ccc(Br)s2)[nH]n1 | 0 | 0 | 0 | 0 | 0 | 51
COc1cc(/C=N/NC(=S)NCCc2ccccc2)cc(OC)c1OC | - | 0 | - | - | - | 0
Cc1ccc(S(=O)(=O)Nc2ccc(Cl)cc2)cc1NC(=O)c1cc2c(s1)CCCC2 | 0 | 0 | 0 | 0 | 0 | 53
CC1CC(C)CN(C(=O)c2cccc(N3C(=O)c4ccccc4C3=O)c2)C1 (stereo unspecified) | 0 | - | 0 | 0 | 0 | -
O=C(CSc1nc2ccccc2s1)N/N=C/c1cc([N+](=O)[O-])ccc1O | 0 | 0 | 0 | 0 | 0 | 90.6
O=C(Nc1nc(-c2ccccn2)cs1)c1ccc([N+](=O)[O-])o1 | 0 | 0 | 0 | 0 | 0 | 0
Cn1cc([N+](=O)[O-])c(C(=O)NC2CCCC2)n1 | 0 | 0 | 0 | 0 | 0 | 0
CCc1nc(CNC(=O)C2CCC(=O)N(CCc3cccc(F)c3)C2)no1 (stereo unspecified) | 0 | 0 | 0 | 0 | 0 | 0
CC(C)[C@H]1COCCS(=O)(=O)N1Cc1ccccc1-c1ccc(F)cc1 | 0 | - | 0 | 0 | - | -
COc1ccccc1/C=N/NC(=O)NC12CC3CC(CC(C3)C1)C2 | 0 | 0 | 0 | 0 | 0 | 0
CCCOc1ccc(Cc2c(Cl)nc(SC)nc2N(C)C)cc1 | 0 | 0 | 0 | 0 | 0 | 64
